Drawing on ChEMBL document CHEMBL1961873, “Compounds: GSK PKIS; Assays: Nanosyn kinase panel” (2012), this text covers inhibition for 2 compounds.

As a reminder, the inhibition is the percentage by which the read-out fell short of the control. Lower therefore signals a weak effect.

The target in test [1] is Protein kinase C gamma type (Homo sapiens) (UniProt P05129). The conditions noted are these: at 1 µM.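 Note: each value is an averaged percent inhibition of the enzyme.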
Test [2] deals with T1, Protein kinase C iota type (Homo sapiens) (UniProt P41743).
T1 sequence (whole entry): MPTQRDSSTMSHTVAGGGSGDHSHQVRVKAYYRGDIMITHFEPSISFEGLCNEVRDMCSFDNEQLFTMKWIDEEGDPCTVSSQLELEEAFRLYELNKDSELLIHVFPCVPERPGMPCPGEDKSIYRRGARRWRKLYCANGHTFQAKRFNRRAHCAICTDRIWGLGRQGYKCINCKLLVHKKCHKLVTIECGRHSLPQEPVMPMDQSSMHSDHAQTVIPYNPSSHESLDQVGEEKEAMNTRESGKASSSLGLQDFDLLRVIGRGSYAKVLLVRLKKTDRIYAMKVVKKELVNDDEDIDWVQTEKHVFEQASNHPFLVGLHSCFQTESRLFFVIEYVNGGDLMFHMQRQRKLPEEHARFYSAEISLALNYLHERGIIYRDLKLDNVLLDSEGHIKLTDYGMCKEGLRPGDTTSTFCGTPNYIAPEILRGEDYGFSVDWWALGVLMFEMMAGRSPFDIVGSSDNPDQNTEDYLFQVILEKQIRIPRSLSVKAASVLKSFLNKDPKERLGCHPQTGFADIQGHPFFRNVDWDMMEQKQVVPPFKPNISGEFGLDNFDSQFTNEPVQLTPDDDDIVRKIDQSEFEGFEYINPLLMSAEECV
The note with it: at 0.1 µM.

In test [3] the target is T1, Protein kinase C iota type (Homo sapiens). The conditions noted are these: at 1 µM.
For test [4], the target named is Protein kinase C theta type (Homo sapiens) (UniProt Q04759). The note with it: at 0.1 µM.
Test [5] shares this target. The conditions noted are these: at 1 µM.
The target of test [6] is Protein kinase C beta type (Homo sapiens) (UniProt P05771). The conditions noted are these: at 0.1 µM.
Test [7] shares this target. The conditions noted are these: at 1 µM.
In test [8] the target is T2, Serine/threonine-protein kinase D1 (Homo sapiens) (UniProt Q15139).
T2 sequence (whole entry): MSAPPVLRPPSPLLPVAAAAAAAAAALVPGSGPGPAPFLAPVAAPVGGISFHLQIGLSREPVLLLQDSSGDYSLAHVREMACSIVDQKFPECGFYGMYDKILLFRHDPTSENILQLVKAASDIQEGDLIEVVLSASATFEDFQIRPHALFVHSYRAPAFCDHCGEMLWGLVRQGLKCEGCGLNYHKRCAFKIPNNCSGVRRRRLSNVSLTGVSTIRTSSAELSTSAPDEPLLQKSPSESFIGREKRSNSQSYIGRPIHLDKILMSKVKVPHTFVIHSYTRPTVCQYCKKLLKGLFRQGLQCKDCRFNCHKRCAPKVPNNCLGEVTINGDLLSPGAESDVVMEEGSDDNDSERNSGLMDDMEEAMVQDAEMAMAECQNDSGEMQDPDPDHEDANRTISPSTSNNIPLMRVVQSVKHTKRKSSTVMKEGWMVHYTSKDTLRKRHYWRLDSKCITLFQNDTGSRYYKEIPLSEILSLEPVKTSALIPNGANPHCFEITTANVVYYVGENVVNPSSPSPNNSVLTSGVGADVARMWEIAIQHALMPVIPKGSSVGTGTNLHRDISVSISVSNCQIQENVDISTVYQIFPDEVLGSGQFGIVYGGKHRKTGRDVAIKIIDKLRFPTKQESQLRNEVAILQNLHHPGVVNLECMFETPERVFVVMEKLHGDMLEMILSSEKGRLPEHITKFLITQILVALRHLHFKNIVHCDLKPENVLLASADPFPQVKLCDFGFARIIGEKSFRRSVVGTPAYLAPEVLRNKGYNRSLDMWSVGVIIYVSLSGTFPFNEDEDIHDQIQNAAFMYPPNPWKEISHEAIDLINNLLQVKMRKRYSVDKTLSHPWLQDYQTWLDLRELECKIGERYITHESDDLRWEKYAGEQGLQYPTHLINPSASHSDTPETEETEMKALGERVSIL
The conditions noted are these: at 0.1 µM.

Test [9] deals with T2, Serine/threonine-protein kinase D1 (Homo sapiens). The note with it: at 1 µM.
For test [10], the target named is T3, Serine/threonine-protein kinase D2 (Homo sapiens) (UniProt Q9BZL6).
T3 sequence (whole entry): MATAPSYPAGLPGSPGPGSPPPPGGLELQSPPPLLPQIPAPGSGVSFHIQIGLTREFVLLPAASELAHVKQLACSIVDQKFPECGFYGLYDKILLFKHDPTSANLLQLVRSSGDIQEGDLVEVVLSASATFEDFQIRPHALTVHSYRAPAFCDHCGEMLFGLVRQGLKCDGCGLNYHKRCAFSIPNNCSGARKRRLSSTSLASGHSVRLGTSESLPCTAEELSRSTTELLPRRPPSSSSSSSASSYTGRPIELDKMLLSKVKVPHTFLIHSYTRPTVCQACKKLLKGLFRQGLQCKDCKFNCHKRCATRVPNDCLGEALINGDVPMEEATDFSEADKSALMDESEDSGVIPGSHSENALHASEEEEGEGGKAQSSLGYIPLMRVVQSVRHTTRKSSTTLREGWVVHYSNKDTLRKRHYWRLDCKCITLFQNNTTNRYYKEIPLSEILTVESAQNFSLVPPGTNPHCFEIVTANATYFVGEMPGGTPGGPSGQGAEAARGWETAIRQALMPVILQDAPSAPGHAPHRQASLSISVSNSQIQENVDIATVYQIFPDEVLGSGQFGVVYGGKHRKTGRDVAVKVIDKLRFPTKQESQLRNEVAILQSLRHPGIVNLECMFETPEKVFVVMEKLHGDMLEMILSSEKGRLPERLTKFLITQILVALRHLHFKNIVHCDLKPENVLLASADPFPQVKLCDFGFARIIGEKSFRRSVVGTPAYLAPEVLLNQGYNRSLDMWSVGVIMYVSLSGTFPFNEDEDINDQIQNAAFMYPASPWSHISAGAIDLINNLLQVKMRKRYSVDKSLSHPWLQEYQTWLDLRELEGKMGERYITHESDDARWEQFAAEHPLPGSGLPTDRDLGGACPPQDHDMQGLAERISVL
The conditions noted are these: at 0.1 µM.

Test [11] has as its target T3, Serine/threonine-protein kinase D2 (Homo sapiens). The conditions noted are these: at 1 µM.
The target in test [12] is T4, Serine/threonine-protein kinase D3 (Homo sapiens) (UniProt O94806).
T4 sequence (whole entry): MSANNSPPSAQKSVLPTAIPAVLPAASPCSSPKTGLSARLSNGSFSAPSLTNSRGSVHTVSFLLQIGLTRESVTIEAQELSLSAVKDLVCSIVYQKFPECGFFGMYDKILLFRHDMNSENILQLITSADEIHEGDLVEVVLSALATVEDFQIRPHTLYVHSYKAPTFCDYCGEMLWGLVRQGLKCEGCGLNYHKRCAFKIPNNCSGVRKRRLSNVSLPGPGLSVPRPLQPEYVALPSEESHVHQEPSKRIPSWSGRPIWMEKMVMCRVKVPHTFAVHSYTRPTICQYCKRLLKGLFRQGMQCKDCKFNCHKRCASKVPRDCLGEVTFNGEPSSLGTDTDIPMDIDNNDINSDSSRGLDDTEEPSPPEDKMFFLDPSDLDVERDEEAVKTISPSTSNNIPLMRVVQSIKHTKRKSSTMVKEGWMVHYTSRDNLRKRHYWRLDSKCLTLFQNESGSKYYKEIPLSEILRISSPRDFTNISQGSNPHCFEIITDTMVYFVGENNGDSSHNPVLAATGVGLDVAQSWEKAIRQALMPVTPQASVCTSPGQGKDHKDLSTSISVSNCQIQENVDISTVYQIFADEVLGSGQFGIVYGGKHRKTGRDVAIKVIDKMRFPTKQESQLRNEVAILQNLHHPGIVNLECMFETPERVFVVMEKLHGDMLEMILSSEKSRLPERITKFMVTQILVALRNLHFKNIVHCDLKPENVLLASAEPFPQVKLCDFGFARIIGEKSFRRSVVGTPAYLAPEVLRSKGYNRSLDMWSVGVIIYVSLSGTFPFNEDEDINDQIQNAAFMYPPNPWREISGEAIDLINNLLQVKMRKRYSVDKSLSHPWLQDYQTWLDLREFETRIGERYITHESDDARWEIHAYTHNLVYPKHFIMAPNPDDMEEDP
The note with it: at 0.1 µM.

The target in test [13] is T4, Serine/threonine-protein kinase D3 (Homo sapiens). The conditions noted are these: at 1 µM.
The target of test [14] is T5, cGMP-dependent protein kinase 1 (Homo sapiens) (UniProt Q13976).
T5 sequence (whole entry): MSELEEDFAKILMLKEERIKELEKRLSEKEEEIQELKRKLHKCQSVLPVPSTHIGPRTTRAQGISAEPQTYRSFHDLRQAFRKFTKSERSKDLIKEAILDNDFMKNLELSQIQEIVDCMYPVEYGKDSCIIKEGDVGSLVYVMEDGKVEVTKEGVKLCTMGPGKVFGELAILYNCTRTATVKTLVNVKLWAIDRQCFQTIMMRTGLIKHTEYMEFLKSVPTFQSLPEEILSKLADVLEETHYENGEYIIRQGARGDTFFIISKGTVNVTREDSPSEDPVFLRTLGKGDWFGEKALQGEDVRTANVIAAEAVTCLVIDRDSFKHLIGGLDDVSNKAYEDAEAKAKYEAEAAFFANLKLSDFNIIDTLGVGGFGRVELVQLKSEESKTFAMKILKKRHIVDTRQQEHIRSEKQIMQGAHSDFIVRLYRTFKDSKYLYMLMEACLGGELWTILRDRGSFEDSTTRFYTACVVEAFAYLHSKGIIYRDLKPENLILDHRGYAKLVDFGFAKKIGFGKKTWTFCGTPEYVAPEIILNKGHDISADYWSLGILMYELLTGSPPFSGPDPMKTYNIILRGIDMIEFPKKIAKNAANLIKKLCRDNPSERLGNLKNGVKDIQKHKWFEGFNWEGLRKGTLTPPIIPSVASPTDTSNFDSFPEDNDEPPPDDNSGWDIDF
The note with it: at 0.1 µM.

In test [15] the target is T5, cGMP-dependent protein kinase 1 (Homo sapiens). The conditions noted are these: at 1 µM.
For test [16], the target named is T6, cGMP-dependent protein kinase 2 (Homo sapiens) (UniProt Q13237).
T6 sequence (whole entry): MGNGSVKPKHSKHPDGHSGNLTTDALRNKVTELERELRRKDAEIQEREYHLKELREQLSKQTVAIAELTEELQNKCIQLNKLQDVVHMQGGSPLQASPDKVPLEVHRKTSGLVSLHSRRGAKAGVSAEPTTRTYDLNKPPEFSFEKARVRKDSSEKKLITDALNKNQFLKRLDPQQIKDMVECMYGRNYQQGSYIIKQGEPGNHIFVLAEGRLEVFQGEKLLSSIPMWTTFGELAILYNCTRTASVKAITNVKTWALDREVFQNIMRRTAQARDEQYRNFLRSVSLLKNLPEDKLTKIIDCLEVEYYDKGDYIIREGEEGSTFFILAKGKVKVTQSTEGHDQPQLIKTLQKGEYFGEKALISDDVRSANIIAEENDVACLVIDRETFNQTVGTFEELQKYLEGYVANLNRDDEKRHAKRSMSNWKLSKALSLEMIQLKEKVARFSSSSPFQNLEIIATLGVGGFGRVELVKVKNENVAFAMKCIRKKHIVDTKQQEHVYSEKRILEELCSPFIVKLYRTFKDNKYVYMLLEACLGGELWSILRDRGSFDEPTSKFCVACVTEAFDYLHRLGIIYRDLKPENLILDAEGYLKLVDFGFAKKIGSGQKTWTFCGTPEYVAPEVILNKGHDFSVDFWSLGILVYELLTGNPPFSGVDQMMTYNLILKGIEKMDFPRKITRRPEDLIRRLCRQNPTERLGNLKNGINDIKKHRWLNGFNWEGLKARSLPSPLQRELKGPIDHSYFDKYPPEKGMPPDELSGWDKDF
The conditions noted are these: at 0.1 µM.

Test [17] has as its target T6, cGMP-dependent protein kinase 2 (Homo sapiens). The conditions noted are these: at 1 µM.
For test [18], the target named is T7, cAMP-dependent protein kinase catalytic subunit PRKX (Homo sapiens) (UniProt P51817).
T7 sequence (whole entry): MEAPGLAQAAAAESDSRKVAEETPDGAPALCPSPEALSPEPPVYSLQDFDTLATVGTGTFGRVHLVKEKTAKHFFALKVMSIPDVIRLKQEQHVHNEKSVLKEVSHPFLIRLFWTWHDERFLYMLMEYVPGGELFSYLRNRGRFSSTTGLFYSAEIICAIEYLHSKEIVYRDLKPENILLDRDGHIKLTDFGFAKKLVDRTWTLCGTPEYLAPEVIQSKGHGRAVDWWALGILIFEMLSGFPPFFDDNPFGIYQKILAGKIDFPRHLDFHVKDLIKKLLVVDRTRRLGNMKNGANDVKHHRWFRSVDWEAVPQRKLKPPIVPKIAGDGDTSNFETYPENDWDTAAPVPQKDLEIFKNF
The note with it: at 0.1 µM.

Test [19] deals with T7, cAMP-dependent protein kinase catalytic subunit PRKX (Homo sapiens). The note with it: at 1 µM.
Test [20] addresses Rho-associated protein kinase 1 (Homo sapiens) (UniProt Q13464). The conditions noted are these: at 0.1 µM.

Chain of Protein kinase C theta type (Homo sapiens) (Q04759 whole entry, looked up): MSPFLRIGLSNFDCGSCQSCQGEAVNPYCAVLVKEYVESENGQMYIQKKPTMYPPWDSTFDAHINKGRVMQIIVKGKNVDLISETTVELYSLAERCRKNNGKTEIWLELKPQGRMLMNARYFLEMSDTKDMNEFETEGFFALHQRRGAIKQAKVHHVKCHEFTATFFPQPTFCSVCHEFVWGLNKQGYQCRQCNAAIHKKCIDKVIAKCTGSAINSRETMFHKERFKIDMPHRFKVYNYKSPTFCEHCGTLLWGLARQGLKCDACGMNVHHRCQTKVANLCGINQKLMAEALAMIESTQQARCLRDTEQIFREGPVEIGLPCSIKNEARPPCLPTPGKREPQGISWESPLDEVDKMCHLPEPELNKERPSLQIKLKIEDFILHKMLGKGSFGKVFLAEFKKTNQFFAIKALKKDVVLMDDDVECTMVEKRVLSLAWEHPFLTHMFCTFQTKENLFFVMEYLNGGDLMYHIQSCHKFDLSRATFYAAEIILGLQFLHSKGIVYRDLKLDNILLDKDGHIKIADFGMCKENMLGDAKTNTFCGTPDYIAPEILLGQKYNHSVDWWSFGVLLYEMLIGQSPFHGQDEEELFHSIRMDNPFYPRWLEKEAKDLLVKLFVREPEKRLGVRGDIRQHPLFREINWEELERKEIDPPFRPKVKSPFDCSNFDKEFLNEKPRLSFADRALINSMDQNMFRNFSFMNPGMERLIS
Chain of Protein kinase C beta type (Homo sapiens) (P05771 2-671 limits assumed): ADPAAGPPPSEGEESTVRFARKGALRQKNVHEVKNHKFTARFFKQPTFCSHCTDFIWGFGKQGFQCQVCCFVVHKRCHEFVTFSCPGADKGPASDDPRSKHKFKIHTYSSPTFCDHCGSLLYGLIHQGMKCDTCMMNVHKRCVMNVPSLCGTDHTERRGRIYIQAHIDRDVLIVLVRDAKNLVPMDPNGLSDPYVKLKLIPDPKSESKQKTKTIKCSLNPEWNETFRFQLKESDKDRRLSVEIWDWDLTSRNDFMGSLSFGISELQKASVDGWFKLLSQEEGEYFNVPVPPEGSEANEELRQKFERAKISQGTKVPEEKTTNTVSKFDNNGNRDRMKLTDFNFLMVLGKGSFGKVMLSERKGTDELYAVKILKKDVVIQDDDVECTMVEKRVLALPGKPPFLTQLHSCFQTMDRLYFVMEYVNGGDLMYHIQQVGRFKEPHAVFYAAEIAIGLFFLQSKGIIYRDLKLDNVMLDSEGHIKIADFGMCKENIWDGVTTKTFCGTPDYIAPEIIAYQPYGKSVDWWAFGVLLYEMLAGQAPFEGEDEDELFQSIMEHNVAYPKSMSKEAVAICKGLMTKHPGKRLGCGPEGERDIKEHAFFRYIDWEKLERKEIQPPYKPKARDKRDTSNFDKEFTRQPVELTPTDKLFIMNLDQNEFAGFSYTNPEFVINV
Chain of Rho-associated protein kinase 1 (Homo sapiens) (Q13464 2-1354 limits assumed): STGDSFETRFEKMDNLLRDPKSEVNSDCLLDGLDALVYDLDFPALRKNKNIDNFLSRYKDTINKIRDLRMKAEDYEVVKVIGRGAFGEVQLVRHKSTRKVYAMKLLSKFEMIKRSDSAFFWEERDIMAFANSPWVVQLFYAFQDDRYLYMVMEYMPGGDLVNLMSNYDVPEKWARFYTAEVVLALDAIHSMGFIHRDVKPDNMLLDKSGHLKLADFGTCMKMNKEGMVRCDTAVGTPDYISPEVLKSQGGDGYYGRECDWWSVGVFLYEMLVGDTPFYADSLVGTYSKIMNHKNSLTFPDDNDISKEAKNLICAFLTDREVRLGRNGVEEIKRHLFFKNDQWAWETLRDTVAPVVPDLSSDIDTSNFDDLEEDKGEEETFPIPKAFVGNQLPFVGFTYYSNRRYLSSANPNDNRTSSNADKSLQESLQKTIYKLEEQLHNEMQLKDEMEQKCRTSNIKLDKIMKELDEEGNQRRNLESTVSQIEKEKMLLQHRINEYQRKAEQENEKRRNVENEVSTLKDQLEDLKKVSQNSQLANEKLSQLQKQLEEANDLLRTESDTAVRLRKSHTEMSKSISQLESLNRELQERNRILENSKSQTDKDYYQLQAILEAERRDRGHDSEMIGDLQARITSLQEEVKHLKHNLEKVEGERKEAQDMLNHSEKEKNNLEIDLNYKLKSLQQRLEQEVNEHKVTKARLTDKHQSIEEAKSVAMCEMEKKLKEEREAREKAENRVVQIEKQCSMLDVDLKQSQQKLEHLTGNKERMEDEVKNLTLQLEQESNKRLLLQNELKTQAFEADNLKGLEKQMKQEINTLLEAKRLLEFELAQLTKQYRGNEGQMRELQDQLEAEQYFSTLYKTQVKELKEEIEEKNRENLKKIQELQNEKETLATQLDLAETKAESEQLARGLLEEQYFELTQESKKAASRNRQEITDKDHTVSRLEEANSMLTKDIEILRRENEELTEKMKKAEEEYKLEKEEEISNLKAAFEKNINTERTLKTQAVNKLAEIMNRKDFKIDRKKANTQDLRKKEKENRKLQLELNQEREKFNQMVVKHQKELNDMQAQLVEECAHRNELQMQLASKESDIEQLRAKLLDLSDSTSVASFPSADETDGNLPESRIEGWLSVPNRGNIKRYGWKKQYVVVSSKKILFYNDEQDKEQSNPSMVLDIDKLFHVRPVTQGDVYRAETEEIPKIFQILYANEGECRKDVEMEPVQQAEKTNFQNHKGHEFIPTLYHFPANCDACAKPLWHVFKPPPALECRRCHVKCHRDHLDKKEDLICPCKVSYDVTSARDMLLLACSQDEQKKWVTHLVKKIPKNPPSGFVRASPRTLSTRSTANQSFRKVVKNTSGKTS

On to `NC(=O)c1cc(-c2ccncc2)cc(-c2ccccc2)c1N`, for which the inhibition in test [1] was found to be 4.29%; in test [2], 2.83%; in test [3], 4.85%; in [4], 2.27%; in test [5], 4.49%; in [6] it was 1.9%. In addition, the inhibition was 2.02% in test [7]; 4.07% in test [8]; 6.39% in test [9]; 5.01% in test [10]; 5.63% in test [11]; 5.86% in test [12]. Besides, the inhibition in [13] was 6.16%; in test [14], 3.61%; in test [15] it was 8.21%; in test [16], 2.71%; in test [17], 5.42%; in test [18], 1.92%. Also, the inhibition came to 2.61% in test [19] and 1.71% in [20].
With `CCN(CC)Cc1ccc(Nc2nccc(-c3cnn4ncccc34)n2)cc1`, the inhibition in test [1] was 7.9%; in test [2], 1.27%; in test [3] it was 2.03%; in test [4], 2.37%; in test [5], 4.84%; in test [6], 1%. Further, the inhibition was 6.38% in [7]; 36.3% in test [8]; 65.6% in test [9]; 28.1% in test [10]; 64.4% in test [11]; 30.2% in test [12]. For the same compound, the inhibition in test [13] was 62.6%; in test [14], 3.48%; in test [15], 14.9%; in test [16] it was 3.29%; in [17], 13.7%; in test [18], 2.55%. Also, the inhibition in test [19] was determined as 4.27%; in test [20], 2.36%.
